Measurements as given in PubChem BioAssay.
Activity calls are given as the source filed them. Unless noted, no stated cut-off is given here; in the data, active means inhibition above about 44%; inactive means the rest. Bridge positions count the residues as written; N and C are the ends. Square brackets hold non-standard residues; d marks the D form. Peptide text beside a SMILES is read from it.

Tests used:
[1] = molecular target: Nuclear receptor coactivator 3 (Homo sapiens) (UniProt Q9Y6Q9); experiment: NCOA3 GAL4-fusion reporter inhibition – cell-based, luminescence, quadruplicate, confirmation (AID 588792;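 active means mean inhibition over 43.08%, the solvent-only control mean plus 3 SD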;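 further: 0% = DMSO treated cells and 100% = gossypol at 36 µM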); details: HEK293 GAL4-SRC3 luciferase reporter, at 3.6 µM, hits give high values
[2] = system: transactivating tegument protein VP16 (Human herpesvirus 1), Gal4-VP16 luciferase reporter; experiment: repression of VP16-driven luciferase reporter – cell-based, luminescence, high throughput, counter-screen for SRC3 inhibitor project (AID 588794; in the data active means inhibition above about 30%); details: mammalian cells, at 3.6 µM, hits give high values
[3] = molecular target: Nuclear receptor coactivator 1 (Homo sapiens) (UniProt Q15788); experiment: NCOA1 GAL4-fusion reporter inhibition – cell-based, luminescence, quadruplicate, confirmation (AID 588820;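 active means mean inhibition above 46.68%, the untreated control wells mean plus 3 SD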;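 further: 0% = DMSO wells and 100% = gossypol 36 µM treated wells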); details: HEK293 GAL4-SRC1 luciferase reporter, at 3.6 µM, hits give high values
[4] = repression of VP16-driven luciferase reporter – cell-based, luminescence, high throughput, counter-screen for SRC1 inhibitor project (AID 588824; in the data active means inhibition above about 25%); details: cell-based VP16 transactivation luciferase luminescence; at 3.6 µM; hits give high values
[5] = StAR promoter reporter inhibitors, counter-screen for LRH-1 inverse agonist project, cell-based, luminescence, high throughput (AID 651611; in the data active means inhibition above about 28%); details: StAR promoter luciferase reporter counterscreen, at 3.6 µM, hits give high values
[6] = molecular target: Nuclear receptor subfamily 5 group A member 2 (Homo sapiens) (UniProt O00482); experiment: NR5A2 activity suppression in reporter cells – cell-based, luminescence, confirmation (AID 651613; in the data active means inhibition above about 42%;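 further: HEK293T cells co-transfected with LRH-1 and StAR promoter luciferase reporter; 0% = vehicle wells and 100% = parental cells lacking receptor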); details: cell-based LRH-1 luciferase reporter, inverse agonism; at 3.6 µM; hits give high values
[7] = molecular target: Steroidogenic factor 1 (Homo sapiens) (UniProt Q13285); experiment: inverse agonism at SF1 nuclear receptor – cell-based, luminescence, high throughput, counter-screen for LRH-1 inverse agonist project (AID 651614); details: cell-based SF1 luciferase reporter, at 3.6 µM, hits give high values;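 further: cells cotransfected with StAR promoter reporter and SF1 expression vector; 0% = vehicle on cells with receptor and 100% = vehicle on cells lacking receptor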
[8] = compounds suppressing VP16-driven luciferase signal – cell-based, luminescence, high throughput, counter-screen for LRH-1 inverse agonist project (AID 651615; in the data active means inhibition above about 33%); details: Gal4-VP16 luciferase reporter cells, at 3.6 µM, hits give high values
[9] = system: transactivating tegument protein VP16 (Human herpesvirus 1); experiment: compounds suppressing VP16-driven luciferase signal – cell-based, luminescence, single concentration, counter-screen for SRC2 inhibitor project (AID 652007; in the data active means inhibition above about 36%); details: cell-based VP16 transactivation luciferase reporter, at 8.9 µM, hits give high values
[10] = molecular target: Nuclear receptor coactivator 2 (Homo sapiens) (UniProt Q15596); experiment: inhibition of GAL4-SRC2 driven luciferase expression – cell-based, luminescence, HEK293, triplicate, confirmation (AID 652008;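 active means mean inhibition above 46.5%, the solvent-only control mean plus 3 SD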;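 further: 0% = DMSO-treated cells and 100% = Gossypol at 36 µM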); details: HEK293 GAL4-SRC2 luciferase reporter, at 8.9 µM, hits give high values

Measured: inhibition

Sequence of Nuclear receptor subfamily 5 group A member 2 (Homo sapiens) (O00482 whole entry, looked up): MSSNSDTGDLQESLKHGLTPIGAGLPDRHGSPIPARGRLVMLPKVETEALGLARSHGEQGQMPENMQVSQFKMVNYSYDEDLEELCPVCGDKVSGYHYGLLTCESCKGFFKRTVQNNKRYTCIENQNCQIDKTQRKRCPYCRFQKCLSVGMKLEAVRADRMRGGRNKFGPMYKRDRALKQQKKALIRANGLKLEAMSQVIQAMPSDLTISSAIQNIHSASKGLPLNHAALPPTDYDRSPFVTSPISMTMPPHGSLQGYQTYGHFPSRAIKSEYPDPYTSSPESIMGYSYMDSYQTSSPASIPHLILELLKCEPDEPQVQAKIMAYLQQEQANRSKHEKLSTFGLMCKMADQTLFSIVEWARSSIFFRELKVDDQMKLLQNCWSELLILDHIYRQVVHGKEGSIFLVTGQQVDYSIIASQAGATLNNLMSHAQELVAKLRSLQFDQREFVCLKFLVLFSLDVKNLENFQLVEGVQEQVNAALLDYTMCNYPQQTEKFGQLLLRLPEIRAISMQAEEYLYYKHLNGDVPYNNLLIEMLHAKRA
Sequence of Nuclear receptor coactivator 2 (Homo sapiens) (Q15596 whole entry, looked up, the tested form may be a part): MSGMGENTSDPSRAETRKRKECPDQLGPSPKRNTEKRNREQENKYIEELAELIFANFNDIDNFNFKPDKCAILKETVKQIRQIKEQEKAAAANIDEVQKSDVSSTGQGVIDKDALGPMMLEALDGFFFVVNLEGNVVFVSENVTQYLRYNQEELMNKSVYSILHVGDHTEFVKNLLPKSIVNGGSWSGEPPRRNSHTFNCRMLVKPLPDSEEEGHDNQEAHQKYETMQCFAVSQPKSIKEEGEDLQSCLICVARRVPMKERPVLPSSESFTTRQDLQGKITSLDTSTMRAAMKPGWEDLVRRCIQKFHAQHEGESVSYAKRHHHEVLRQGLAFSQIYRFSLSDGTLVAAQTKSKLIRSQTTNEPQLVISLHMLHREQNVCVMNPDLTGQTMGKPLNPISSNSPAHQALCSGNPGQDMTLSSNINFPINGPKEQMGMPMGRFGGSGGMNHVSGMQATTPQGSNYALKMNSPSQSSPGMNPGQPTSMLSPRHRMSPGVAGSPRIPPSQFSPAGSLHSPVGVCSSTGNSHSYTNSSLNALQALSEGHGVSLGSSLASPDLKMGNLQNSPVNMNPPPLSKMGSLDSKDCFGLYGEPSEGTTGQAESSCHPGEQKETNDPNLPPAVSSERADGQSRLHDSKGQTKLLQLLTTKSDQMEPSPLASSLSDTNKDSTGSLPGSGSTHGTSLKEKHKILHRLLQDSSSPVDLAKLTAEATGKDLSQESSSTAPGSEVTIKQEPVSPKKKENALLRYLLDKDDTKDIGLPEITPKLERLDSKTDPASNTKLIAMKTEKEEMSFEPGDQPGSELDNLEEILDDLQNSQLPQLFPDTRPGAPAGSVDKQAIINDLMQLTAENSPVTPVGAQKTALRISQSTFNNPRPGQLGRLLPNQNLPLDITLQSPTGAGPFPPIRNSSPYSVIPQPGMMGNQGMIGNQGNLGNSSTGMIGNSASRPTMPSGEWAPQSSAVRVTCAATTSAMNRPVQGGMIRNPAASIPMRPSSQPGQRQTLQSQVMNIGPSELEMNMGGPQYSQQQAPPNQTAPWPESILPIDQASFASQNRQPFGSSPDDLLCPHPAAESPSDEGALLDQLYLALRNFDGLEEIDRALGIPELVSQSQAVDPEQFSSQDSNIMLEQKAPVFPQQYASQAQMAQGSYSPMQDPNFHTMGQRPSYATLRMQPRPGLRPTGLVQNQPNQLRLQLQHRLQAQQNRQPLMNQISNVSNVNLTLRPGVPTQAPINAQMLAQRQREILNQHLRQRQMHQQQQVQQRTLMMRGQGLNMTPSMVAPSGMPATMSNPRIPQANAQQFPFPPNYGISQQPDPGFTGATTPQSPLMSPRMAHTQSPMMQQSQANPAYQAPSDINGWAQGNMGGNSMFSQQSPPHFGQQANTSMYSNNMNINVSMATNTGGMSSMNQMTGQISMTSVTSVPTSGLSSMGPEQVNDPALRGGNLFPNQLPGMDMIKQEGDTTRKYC
Sequence of Nuclear receptor coactivator 1 (Homo sapiens) (Q15788 whole entry, looked up, the tested form may be a part): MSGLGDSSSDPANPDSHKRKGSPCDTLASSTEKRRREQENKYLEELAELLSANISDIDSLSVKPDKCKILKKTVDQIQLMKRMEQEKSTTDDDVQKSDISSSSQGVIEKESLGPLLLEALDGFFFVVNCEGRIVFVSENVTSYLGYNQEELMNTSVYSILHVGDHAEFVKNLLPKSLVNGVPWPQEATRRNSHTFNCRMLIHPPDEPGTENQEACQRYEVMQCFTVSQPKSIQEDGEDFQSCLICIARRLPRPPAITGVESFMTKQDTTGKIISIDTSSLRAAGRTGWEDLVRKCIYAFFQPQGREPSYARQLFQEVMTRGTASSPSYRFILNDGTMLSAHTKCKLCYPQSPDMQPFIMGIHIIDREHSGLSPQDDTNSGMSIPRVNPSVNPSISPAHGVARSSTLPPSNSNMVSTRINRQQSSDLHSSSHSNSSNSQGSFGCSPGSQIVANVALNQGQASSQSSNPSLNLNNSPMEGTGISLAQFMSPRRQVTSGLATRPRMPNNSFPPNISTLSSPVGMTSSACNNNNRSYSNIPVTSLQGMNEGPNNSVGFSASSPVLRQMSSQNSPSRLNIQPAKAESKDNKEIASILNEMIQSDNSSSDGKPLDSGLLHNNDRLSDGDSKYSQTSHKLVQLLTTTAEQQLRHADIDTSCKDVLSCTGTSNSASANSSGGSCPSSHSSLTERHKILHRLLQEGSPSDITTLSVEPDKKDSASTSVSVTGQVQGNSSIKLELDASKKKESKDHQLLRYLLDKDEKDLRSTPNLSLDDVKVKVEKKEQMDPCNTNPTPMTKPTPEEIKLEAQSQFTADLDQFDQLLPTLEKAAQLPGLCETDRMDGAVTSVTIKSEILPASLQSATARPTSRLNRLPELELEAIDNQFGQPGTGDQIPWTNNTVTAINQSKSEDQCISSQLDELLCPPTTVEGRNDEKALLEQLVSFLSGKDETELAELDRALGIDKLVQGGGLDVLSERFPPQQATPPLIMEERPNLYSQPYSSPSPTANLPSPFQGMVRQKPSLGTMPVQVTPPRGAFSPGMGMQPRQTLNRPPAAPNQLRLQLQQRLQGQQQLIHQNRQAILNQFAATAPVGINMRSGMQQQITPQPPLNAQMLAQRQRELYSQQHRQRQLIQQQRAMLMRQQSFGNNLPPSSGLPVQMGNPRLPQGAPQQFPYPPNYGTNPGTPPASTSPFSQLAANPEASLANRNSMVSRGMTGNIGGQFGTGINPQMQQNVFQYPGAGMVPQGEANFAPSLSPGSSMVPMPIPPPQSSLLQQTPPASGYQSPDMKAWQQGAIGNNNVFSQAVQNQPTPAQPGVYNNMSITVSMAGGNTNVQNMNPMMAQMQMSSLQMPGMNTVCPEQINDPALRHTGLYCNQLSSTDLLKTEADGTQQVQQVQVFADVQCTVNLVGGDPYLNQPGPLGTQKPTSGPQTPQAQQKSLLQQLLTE
Sequence of Steroidogenic factor 1 (Homo sapiens) (Q13285 whole entry, looked up, the tested form may be a part): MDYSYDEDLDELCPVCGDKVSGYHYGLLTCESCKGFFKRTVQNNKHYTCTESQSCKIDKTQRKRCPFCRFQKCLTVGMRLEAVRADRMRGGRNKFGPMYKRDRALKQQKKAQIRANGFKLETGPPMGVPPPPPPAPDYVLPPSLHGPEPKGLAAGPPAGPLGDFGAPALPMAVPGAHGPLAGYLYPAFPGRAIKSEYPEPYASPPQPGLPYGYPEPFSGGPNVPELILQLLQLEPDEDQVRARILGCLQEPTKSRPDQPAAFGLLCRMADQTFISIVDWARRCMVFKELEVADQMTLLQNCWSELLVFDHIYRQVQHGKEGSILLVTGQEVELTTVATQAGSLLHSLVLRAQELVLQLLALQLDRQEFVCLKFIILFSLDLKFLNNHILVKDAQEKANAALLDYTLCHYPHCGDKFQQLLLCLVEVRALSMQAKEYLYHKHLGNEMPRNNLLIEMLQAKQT

CCCNC1=C(N(C(C)=O)c2cccc(F)c2)C(=O)c2ccccc2C1=O
inactive: [9] 24.1% | [10] 34.3%
active: [1] 49.9% | [2] 65.3% | [3] 58.6% | [4] 67.2% | [5] 68.9% | [6] 68.8% | [7] 88% | [8] 69.2%

Cc1ccc(/C=C2/SC(=S)N(CCCC(=O)Nc3ccc(O)cc3)C2=O)cc1
active: [1] 57% | [5] 55% | [7] 52.3% | [9] 43.6% | [10] 54.1%
inactive: [2] 12.8% | [3] 41.2% | [4] 3.55% | [6] 6.39% | [8] -5.05%

CC(C)(C)c1ccc(C(=O)Nc2ccc(CC(=O)O)cc2)o1
inactive: [3] 37.9%
active: [1] 54.1% | [2] 40% | [4] 42% | [5] 45.1% | [6] 52.5% | [7] 46.9% | [8] 37.7% | [9] 70.2% | [10] 92.1%

CCOc1ccccc1-n1c(SCC(=O)Nc2ccccc2C(=O)O)nc2ccccc2c1=O
active: [10] 49.9%
inactive: [1] 36.2% | [2] 26% | [3] 16.8% | [4] 14.7% | [5] 16% | [6] -6.48% | [7] 9.06% | [8] -14.2% | [9] 30.9%

O=S(=O)(c1ccc(NC(=S)NCc2cccnc2)cc1)N1CCCCC1
active: [1] 91% | [2] 72.3% | [3] 77.6% | [4] 65.2% | [5] 90.8% | [6] 102% | [7] 96.3% | [8] 88.6% | [10] 50.2%
inactive: [9] 12.3%

CNC1=C(N(C(C)=O)c2ccc(Br)cc2)C(=O)c2ccccc2C1=O
active: [1] 82.4% | [2] 84.8% | [3] 74.2% | [4] 84.8% | [5] 76.4% | [6] 97.4% | [7] 90.8% | [8] 89.3% | [10] 48.9%
inactive: [9] 18.5%

CC[C@H](C)[C@@H]1NC(=O)[C@@H](CC(C)C)NC(=O)[C@H](C(C)C)NC(=O)[C@H]2CSSC[C@H](NC1=O)C(=O)N2 (cyclo(C[dC]V[dL]I); disulfide 1-2)
active: [1] 99.9% | [2] 98.3% | [3] 99.6% | [4] 98% | [5] 96% | [6] 109% | [7] 97.7% | [8] 97.5% | [9] 98.3% | [10] 99.6%

COc1ccc(C[C@H](N)C(=O)N[C@H]2[C@@H](O)[C@H](n3cnc4c(N(C)C)ncnc43)O[C@@H]2CO)cc1
active: [1] 97% | [2] 94.2% | [3] 89.3% | [4] 91.8% | [5] 97% | [6] 111% | [7] 99.4% | [8] 99.4% | [9] 91% | [10] 92.4%

N#Cc1c(NC(=O)CSc2ncn[nH]2)sc2c1CCCCC2
inactive: [3] 28.3%
active: [1] 51.8% | [2] 65.9% | [4] 59% | [5] 29.9% | [6] 62.8% | [7] 50.1% | [8] 60.7% | [9] 87.6% | [10] 88%

O=C(OCCC12CC3CC(CC(C3)C1)C2)c1ccc(NCc2cc(O)ccc2O)cc1
active: [1] 88.1% | [4] 57.7% | [5] 72.6% | [6] 80.7% | [7] 75.3% | [8] 83.8% | [9] 97.1% | [10] 98.4%
inactive: [2] 25.4% | [3] 11.1%

CC(C)(C)c1ccc(C(=O)O/N=C(\N)c2ccccc2)cc1
active: [1] 74.5% | [2] 73.6% | [3] 61.1% | [4] 58.3% | [5] 61.9% | [6] 55% | [7] 64.8% | [8] 51.1% | [9] 76.9% | [10] 87.7%

COC(=O)CCn1nnc(-c2ccc(C(C)C)cc2)n1
active: [1] 55.4% | [2] 38.7% | [4] 35.6% | [5] 48.7% | [6] 55% | [7] 46.7% | [8] 39.9% | [9] 58.8% | [10] 92.6%
inactive: [3] 40.5%

CC1CCc2nc(N)c(C#N)c(-c3cccnc3)c2C1 (stereo not given)
active: [1] 66.7% | [2] 57.9% | [3] 68.7% | [4] 58.6% | [5] 42.3% | [6] 52.9% | [7] 46.1% | [8] 72.9% | [10] 53.9%
inactive: [9] 15.6%

N#Cc1c(N)n(C2OC(CO)C(O)C2O)c2ncnc(N)c12 (stereo not given)
active: [1] 96% | [2] 96% | [3] 79.9% | [4] 95.1% | [5] 85.9% | [6] 106% | [7] 95.6% | [8] 96.3% | [9] 62% | [10] 66.3%

CC(C)c1ccc(-n2c(-c3ccccc3)c[n+]3c2CCc2ccccc2-3)cc1
active: [1] 72.4% | [2] 84% | [3] 63.6% | [4] 84.4% | [5] 76.3% | [6] 108% | [7] 91.6% | [8] 90.1% | [9] 60.1% | [10] 71.4%

CC(C)(C)C(=O)/C(=C/c1ccc(Cl)cc1)n1cncn1
active: [1] 73.4% | [2] 64.5% | [4] 59.1% | [5] 78.4% | [6] 70.4% | [7] 77% | [8] 78.9% | [9] 51.1% | [10] 79.7%
inactive: [3] 40.2%

Cc1cc(C(=O)COC(=O)c2ccccc2Br)c(C)n1CC1CCCO1 (stereo not given)
inactive: [6] 20.4%
active: [1] 77.5% | [2] 71.7% | [3] 60.3% | [4] 51.9% | [5] 57.3% | [7] 51% | [8] 48.6% | [9] 66.2% | [10] 90.6%

Cc1ccc(NC(=O)c2cc(C)n(-c3ccccc3)c2C)cc1
inactive: [2] 23.7% | [3] 1.09% | [4] -11.4% | [6] -63.5% | [7] 20.4% | [8] -42.7%
active: [1] 43.4% | [5] 45.2% | [9] 61.3% | [10] 69.8%

COc1cc(NC(=O)COc2cc(O)c3c(c2)OC(C)(C)CC3=O)cc(OC)c1OC
inactive: [1] 17.8% | [3] -14.2% | [10] 38.5%
active: [2] 41.5% | [4] 41.3% | [5] 50.4% | [6] 57.3% | [7] 67.5% | [8] 64.6% | [9] 43.5%

COc1ccc(CC2C(=O)NC(C)C(=O)N(C)C3Cc4ccc(cc4)Oc4cc(ccc4O)CC(C(=O)NC(C)C(=O)NC(C)C(=O)N2C)N(C)C3=O)cc1 (stereo not given)
active: [1] 97.6% | [2] 96.4% | [3] 90.6% | [4] 95% | [5] 96% | [6] 110% | [7] 98.6% | [8] 97.2% | [9] 82.2% | [10] 76.9%

COc1cccc(NC(=O)CSc2nnc(-c3cc(C)n(-c4ccccc4)c3C)o2)c1
active: [1] 46.8% | [10] 48.5%
inactive: [2] 23.3% | [3] 3.49% | [4] -14.5% | [5] -29.8% | [6] -55.2% | [7] -12.4% | [8] -23.9% | [9] 11%

COc1cccc(N2CCN(c3ncnc4c3cnn4-c3ccc(C)cc3C)CC2)c1
active: [1] 88.3% | [2] 81.1% | [3] 54.6% | [4] 86.2% | [5] 83.2% | [6] 97.4% | [7] 89.8% | [8] 90.2% | [9] 81.1% | [10] 72.1%

O=C(O)c1ccccc1C(=O)Nc1ccc(Oc2cccc3ccccc23)cc1
inactive: [1] 26% | [3] 28% | [4] 21.7% | [6] 29.8% | [8] 13.4%
active: [2] 32.2% | [5] 34.5% | [7] 57% | [9] 77.6% | [10] 75.2%

NCC(=O)Nc1ccc(Cl)cc1C(=O)c1ccc[nH]1
inactive: [9] 21.2% | [10] 43.5%
active: [1] 66.1% | [2] 45.8% | [3] 47% | [4] 39.9% | [5] 49.4% | [6] 55.3% | [7] 62.3% | [8] 39.2%

CN=c1scc(-c2cccs2)n1/N=C/c1ccccc1O
active: [1] 91.6% | [2] 89.5% | [3] 80% | [4] 81.4% | [5] 90.6% | [6] 90.4% | [7] 91.2% | [8] 89.6% | [9] 96.8% | [10] 97.8%

Cc1cc2sc3ccc(C#CC4(O)CCCCC4)cc3c(=O)c2cc1C
active: [1] 95.4% | [2] 93.6% | [3] 90.4% | [4] 89.7% | [5] 91.2% | [6] 91.2% | [7] 92.6% | [8] 88.9% | [9] 94.2% | [10] 98.3%

Clc1ccc(-n2ncc3c(N4CCCCCC4)ncnc32)cc1
inactive: [6] 24.8%
active: [1] 77% | [2] 69.2% | [3] 52.9% | [4] 54.3% | [5] 71% | [7] 65.8% | [8] 43% | [9] 57.4% | [10] 84.6%

C[C@@H](C(=O)Nc1ccc2c(c1)OCCO2)n1c(=O)[nH]c2ccccc2c1=O
active: [10] 68.7%
inactive: [1] 34.5% | [2] -0.03% | [3] -4.84% | [4] -17.6% | [5] -11.4% | [6] -28.3% | [7] 20.2% | [8] -18.1% | [9] 3.58%

O=C(NN=Cc1c(O)ccc2ccccc12)c1ccncc1
inactive: [9] -16.9% | [10] 38%
active: [1] 77% | [2] 70.6% | [3] 65.6% | [4] 65.3% | [5] 87.4% | [6] 104% | [7] 89.8% | [8] 77.4%
